Compound activity deposited in PubChem by National Center for Advancing Translational Sciences (NCATS).
Shown are actives, neighbours in structure and some others; about 0.72% of the full set was active somewhere.
ERG Ets-DNA blk: qHTS for Small Molecule Inhibitors of the ERG Ets/DNA interaction | fluorescence polarization, His-ERG Ets domain / labelled DNA | Potency, µM (series often up to 76.9 µM), hits mostly inhibitors | actives 0.028% (n = 370,000); active = well fitted inhibition curve with a large enough effect in the polarisation, with a control signal flat; inconclusive = small, poorly fitted or top-dose-only effect, or effect the other way, or a change in a side signal; inactive = no such curve, though single readings can be large or run the other way; the % refers to the polarisation;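 note: polarization taken with two DNA probes labelled with fluorescein and Texas red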
Target sequence (P11308 whole entry, looked up, the tested form may be a part): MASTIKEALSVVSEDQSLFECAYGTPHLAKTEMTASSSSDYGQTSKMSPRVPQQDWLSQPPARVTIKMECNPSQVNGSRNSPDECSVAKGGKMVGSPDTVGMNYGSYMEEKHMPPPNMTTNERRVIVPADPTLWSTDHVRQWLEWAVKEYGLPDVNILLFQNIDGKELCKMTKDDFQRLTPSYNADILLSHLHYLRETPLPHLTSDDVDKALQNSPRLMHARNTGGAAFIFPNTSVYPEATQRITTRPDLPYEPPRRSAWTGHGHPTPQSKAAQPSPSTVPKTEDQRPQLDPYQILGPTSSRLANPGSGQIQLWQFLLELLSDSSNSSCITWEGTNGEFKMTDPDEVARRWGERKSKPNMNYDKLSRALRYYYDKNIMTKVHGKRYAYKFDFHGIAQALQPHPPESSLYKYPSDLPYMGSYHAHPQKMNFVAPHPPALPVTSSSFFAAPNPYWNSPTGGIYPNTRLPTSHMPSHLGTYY
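His-tagged ERG Ets domain (1 uM in the protein solution; 300mM KCl, 50mM Tris-HCl, 1mM EDTA, 1mM DTT, pH 7.5) received compound, then a probe mix of 5 nM fluorescein-DNA and 100nM Texas-615-DNA. Fluorescence polarization was read for both dyes.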
RXFP1 agonist: qHTS Assay for Agonists of the Relaxin Receptor RXFP1 | HEK293T-RXFP1 cAMP TR-FRET, 30 min; response scale: percent of porcine relaxin response, buffer zero | Potency, µM (series often up to 57.5 µM), most hits filed as activators | actives 0.3% (n = 370,000) | AID 2676, 2010; note: nearly all actives have a fitted effect of over 60% in size
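cAMP rise read by TR-FRET after 30 min, 37C compound exposure (up to 58 uM) in RXFP1-transfected HEK293 cells with Ro 20174 present. EC50 from Hill-equation fits, with 29 nM porcine relaxin as 100% and buffer as basal.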
ASM inhibitor: Inhibitors of Secretory Acid Sphingomyelinase (S-ASM): qHTS. actives 0.006% (n = 340,000). Sphingomyelin phosphodiesterase (Homo sapiens), P17405. Potency, µM (doses to about 57.5 µM), hits mostly inhibitors. placental ASM, HMU-PC fluorogenic substrate, 60 min
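Human placenta-derived ASM enzyme was preincubated with compound for 10 minutes at room temperature, then given fluorogenic substrate HMU-PC0 (9 uM final) for 60 minutes at 37 °C; a pH 10 stop preceded fluorescence reading at Ex 386/Em 447 nm.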
RXFP1 antagonist: qHTS Assay for Antagonists of the Relaxin Receptor RXFP1; Relaxin receptor 1 (Homo sapiens), Q9HBX9; HEK293-RXFP1, relaxin-stimulated cAMP HTRF, 30 min; active compounds read low; activity change, negative = inhibition, % at 57.5 µM; actives 0.59% (n = 350,000); AID 1259400, 2018;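 active = activity change of -60% or lower, but not beyond a set lower limit; inconclusive = change between -60% and -40%, or beyond the set limit; inactive = change above -40%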
Mito fusion yeast: qHTS Assay for Small Molecule Inhibitors of Mitochondrial Division or Activators of Mitochondrial Fusion; S. cerevisiae fusion-defective mutant growth rescue, CellTiterGlo 48 h; Potency, µM (highest dose often 46.1 µM), hits mostly activators; actives 0.23% (n = 320,000); note: nearly all actives have a fitted effect of over 45% in size
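Yeast fusion mutant, YPEG (non-fermentable carbon), compound, 48 h at 37C non-permissive; CellTiterGlo added, 10 min RT, luminescence read. Rescued growth = division inhibition.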
miR-21 reporter: qHTS Assay for Modulators of miRNAs and/orActivators of miR-21; AID 2288, 2010; 340,000 tested, under 10 active; Potency, µM (highest dose often 38.3 µM), most hits filed as activators; HeLa miR-21 FLuc reporter, luciferase, 48 h;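 note: miR-21 action dims this reporter so a rising signal means less miR-21 action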
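Using DMEM plus 10% FBS, HeLa miR-21-FLuc cells are incubated with test compounds (final up to about 40uM) for 48 hours; firefly luciferase signal is then imaged following reagent-mediated lysis.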
Each line names hits and unclear results; the compound was inactive in the other large screens; ! = not active in a repeat. Unless noted, calls come from the whole dose curve; as a rule, active = well fitted curve in the direction sought with a large enough effect; inconclusive = small, poorly fitted or top-dose-only effect, or another doubt; inactive = no such curve, though single readings can be large; an effect the other way counts as inactive or inconclusive.

Cc1ccc(C(OCC(O)CNC(C)c2ccccc2)c2ccccc2)cc1 (stereo unspecified)	RXFP1 antagonist -70
CC(C)n1ncc2c(C(=O)NCC(=O)Nc3ccccc3Br)cc(C3CC3)nc21	RXFP1 antagonist -88 (no result: miR-21 reporter)
CCCSCCCNC(=O)Cn1c(-c2cccs2)cc2ccccc21	none (no result: ASM inhibitor, Mito fusion yeast)
COc1ccc(NC(=O)CSc2nc(O)cc(=O)n2-c2ccc(OC)cc2)cc1	RXFP1 antagonist -78
Cc1ccc(Cl)cc1N1CCN(C(=O)C(C)n2ncn3cccc3c2=O)CC1 (stereo unspecified)	RXFP1 agonist 28µM!
COc1ccccc1CN1CCC(CNC(=O)c2cnn(-c3ccc(Cl)cc3)c2C2CCN(C(=O)OC(C)(C)C)CC2)CC1	RXFP1 antagonist -61.1, miR-21 reporter inconclusive (no result: ASM inhibitor, Mito fusion yeast)
O=C(Nc1cnn(Cc2ccc(Cl)cc2Cl)c1)c1noc2c1CCc1ccccc1-2	none (no result: ASM inhibitor, Mito fusion yeast)
CC(=O)c1cc(C#N)c(SCCC(C)C)nc1C	Mito fusion yeast inconclusive
COc1cccc(CSc2nc3cc(OC)c(OC)cc3c3nc(CCn4nc(C)cc4C)nn23)c1	none (no result: ASM inhibitor, Mito fusion yeast)
Cc1ccc(-n2cc(CNCCCn3cccn3)c(-c3cccc(C)c3)n2)cc1	RXFP1 antagonist -64, miR-21 reporter inconclusive
CN1C(C(=O)Nc2ncccn2)=C(O)c2ccccc2S1(=O)=O	none
CN=c1sc2ccccc2n1CC(O)COc1ccccc1 (stereo unspecified)	none
COc1ccccc1CN1CCC(CNC(=O)c2cnn(-c3ccc(C)c(C)c3)c2C2CCN(C(=O)OC(C)(C)C)CC2)CC1	RXFP1 antagonist inconclusive (no result: ASM inhibitor, Mito fusion yeast)
Cn1c(=O)c2c(n3c4ccccc4nc13)NC(=O)CC2c1ccccc1F (stereo unspecified)	none (no result: ASM inhibitor)
Cc1nc2ncnn2c(N2CCN(C(c3ccccc3)c3ccccc3)CC2)c1C	RXFP1 antagonist -116
COc1ccc(Cl)cc1NC(=O)c1cc(-c2ccccc2O)n[nH]1	Mito fusion yeast 6.3µM (no result: RXFP1 antagonist)
CC1CCCN(CCCNC(=O)c2nn(C)c3c2CS(=O)(=O)c2ccccc2-3)C1 (stereo unspecified)	RXFP1 antagonist -83.8
OCCCNc1nc(-c2ccc(Br)cc2)nnc1-c1ccc(Cl)cc1	Mito fusion yeast 22µM
COc1cc2nc(Nc3ccc(C)c(C)c3)nc(N)c2cc1OC	RXFP1 antagonist -110!
COC1=C(OC)C(=O)C(CCCCCCCCCCO)=C(C)C1=O	none (no result: ERG Ets-DNA blk, ASM inhibitor)
O=[N+]([O-])c1nn(-c2ccc3c(c2)OCCO3)n(O)c1=NC1CCCCC1	Mito fusion yeast 12.6µM
CC1CCN(S(=O)(=O)c2ccc3c(c2)c(=O)c(C(=O)NCCc2ccccc2)cn3C)CC1	none (no result: ASM inhibitor, Mito fusion yeast)
CCN(CC)Cc1nc2c(c(=O)[nH]1)C1(CCCCC1)Cc1ccccc1-2	none
O=c1ccc(=O)n(-c2ccccc2)[nH]1	none
COc1cc(C(=O)Nc2ccc(S(=O)(=O)Nc3onc(C)c3C)cc2)cc(OC)c1OC	none
C=C(C)Cn1c(N2CC(C)CC(C)C2)nc2c1c(=O)[nH]c(=O)n2C (stereo unspecified)	Mito fusion yeast 25µM (no result: RXFP1 antagonist)
